Data taken from PubChem BioAssay AID624417 (National Center for Advancing Translational Sciences (NCATS), 2012).
In all, about 410,000 compounds went through this assay and about 6,400 (1.6%) were called active. Another 20% or so got no clear call; they are omitted. What follows is part of a selection rich in actives, with near analogues and random picks from the rest. A number with no mark means an inactive call. Calls follow the shape of the dose curve; as a rule, active = well fitted inhibition curve with a large enough effect; inconclusive = small, poorly fitted or top-dose-only effect; inactive = no such curve, though single readings can be large or run the other way.

These compounds were tested against Glucagon-like peptide 1 receptor (Homo sapiens) (UniProt P43220) (assay: qHTS of GLP-1 Receptor Inverse Agonists (Inhibition Mode)). Settings: HEK293 GLP-1R CRE-luciferase, luminescence, 24 h, GLP-1R form is constitutively active; series mostly up to 38.3 µM; activity change, negative = inhibition: at the top concentration.
Glucagon-like peptide 1 receptor (Homo sapiens), sequence (P43220 whole entry, looked up): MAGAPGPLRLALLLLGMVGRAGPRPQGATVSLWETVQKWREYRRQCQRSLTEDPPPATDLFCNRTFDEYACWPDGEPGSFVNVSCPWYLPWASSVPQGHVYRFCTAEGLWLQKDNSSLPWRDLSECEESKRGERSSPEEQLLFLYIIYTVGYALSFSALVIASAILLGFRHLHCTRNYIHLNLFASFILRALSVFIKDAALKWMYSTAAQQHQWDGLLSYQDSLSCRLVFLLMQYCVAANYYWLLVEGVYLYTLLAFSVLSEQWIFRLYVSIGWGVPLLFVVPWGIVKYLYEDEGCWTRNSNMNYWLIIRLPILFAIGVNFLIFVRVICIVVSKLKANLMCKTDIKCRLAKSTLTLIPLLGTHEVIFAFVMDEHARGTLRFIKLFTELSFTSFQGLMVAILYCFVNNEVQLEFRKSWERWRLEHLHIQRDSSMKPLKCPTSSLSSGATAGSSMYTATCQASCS
In short: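 Cells are plated, allowed 12 hours at 37 deg C, then treated with compounds for 24 hr before luciferase detection reagent is added and luminescence is read after 12 min at room temperature. The HEK293 line carries constitutively active GLP-1R with a cAMP-responsive reporter.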
% is scaled to controls: 0 for no effect and ±100 for the full control effect; potency is read from the fitted curve at half-maximal effect.
Also: nearly all actives have a fitted effect of over 55% in size.

Structure (SMILES) | activity change, negative = inhibition [%] | Potency
CCN1CCN(CCCCOc2ccccc2F)CC1 | 0.199 | –
CC(C)Cn1cc(-c2cncc3nccn23)cn1 | 12.6 | –
O=C(Nc1cc(C(F)(F)F)ccc1Cl)c1nc2ccccc2nc1N1CCCCC1 | 0.167 | –
COc1cc(C(O)c2nc(-c3cnn(C)c3)cs2)ccc1F (stereo unspecified) | -19.5 | –
CN(C)CCNC(=O)/C(=C/c1cccc([N+](=O)[O-])c1)NC(=O)c1ccccc1 | 4.47 | –
O=C(NCc1cccnc1)c1cc(C2CCCCN2C(=O)CCc2ccccc2)on1 (stereo unspecified) | 3.69 | –
CCC(C)CN1C(=O)CSCC1(C)C(=O)NCc1ccccc1 (stereo unspecified) | 2.26 | –
Cc1nc(C(F)(F)F)ccc1C(=O)N1CCC1(C)C(=O)NS(=O)(=O)c1ccc(F)cc1F (stereo unspecified) | 4.33 | –
O=C(NCCCN1CCOCC1)c1cc(-c2ccc(Cl)cc2)on1 | 0 | –
CCOc1ccc(S(=O)(=O)N(CC(=O)NCC(F)(F)F)Cc2ccco2)cc1 | 16 | –
O=C(COC(=O)c1cncc(Br)c1)Nc1ccc(S(=O)(=O)N2CCOCC2)cc1 | -0.0324 | –
Cc1ccc(C)c(C(O)c2ncc(-c3cccc4ccccc34)[nH]2)c1 (stereo unspecified) | -13.6 | –
Clc1ccc(COn2c(-c3ccc(Cl)cc3Cl)nc3ncccc32)cc1 | – | 10 µM (active)
CC(=O)c1cccc(-c2cnc3c(NC=O)cc(-c4ccccc4Oc4ccccc4)cn23)c1 | -19.1 | –
COc1ccc(CN2CCC(C)(Oc3cccc(F)c3)C2)c2ccccc12 (stereo unspecified) | – | 11.2 µM (active)
c1ccc(-c2nnc(N3CCOCC3)c3ccccc23)cc1 | 24.8 | –
Cc1cc(OCC(=O)Nc2nccs2)c2c(C)c(C)c(=O)oc2c1 | -12.1 | –
CCOc1ccccc1-c1cc(C(=O)N2CCOCC2)c2ccccc2n1 | -1.25 | –
CN1CCn2cnc(C(=O)NCC(=O)OC(C)(C)C)c2C1=O | 15.6 | –
CC1(C(=O)NS(=O)(=O)C2CC2)CCCN(C(=O)CSc2ccccc2)C1 (stereo unspecified) | 19.1 | –
CC[C@@H]1CC2=C(C(=O)OC(C)(C)O2)[C@@H](CC)O1 | 26.8 | –
O=C(Nc1cccc(-c2cccc(Cl)c2)c1)C1CCN(C2CCC2)CC1 | – | 6.31 µM (active)

Structure (SMILES) | activity change, negative = inhibition [%] | Potency
O=S1(=O)CC(N2CCN(Cc3ccccc3F)CC2)CN1Cc1cn(Cc2ccccc2)nn1 (stereo unspecified) | 0.366 | –
O=C1NC[C@H](Cc2ccc(O)cc2)N(C[C@H]2CCCN2C[C@H](Cc2ccccc2)N2C[C@H](Cc3ccccc3)N(CCc3ccccc3)C(=O)C2=O)C1=O | 9.65 | –
CCn1c(SCC(=O)N2CCCC2=O)nc2ccccc21 | -4.71 | –
O=C(CCNC(=O)c1ccccc1Cl)NCc1ccco1 | 16.7 | –
CCOC(=O)CSc1nccc(N(C)C)c1C#N | 4.71 | –
CC(C)c1cc(C(=O)N/N=C/C(Br)=C/c2ccccc2)n[nH]1 | – | 8.91 µM (active)
COc1cccc(NC(=O)[C@H](Cc2c[nH]c3ccccc23)NC(=O)[C@@H]2Cc3ccccc3CN2)c1 | – | 3.98 µM (active)
Fc1ccccc1COc1cccc2cccnc12 | -24 | –
Cc1ccc(C)c(NC(=O)CN(C)C(=O)COc2ccc3ccccc3c2)c1 | -2.61 | –
Cc1cccc(C)c1OCC(O)CN1CCCCC1 (stereo unspecified) | -1.02 | –
C#CC(C)(CC)NC(=O)Cn1nnc(-c2ccc(OCc3c(F)cccc3Cl)cc2)n1 (stereo unspecified) | – | 3.16 µM (active)
CCOc1ccc(CCNC(=O)COC(=O)c2ccc(C)c(S(=O)(=O)N3CCOCC3)c2)cc1OCC | 3.97 | –
CCc1ccccc1NC(=O)NCCN1CCCCC1 | 11.2 | –
CC(=O)OC[C@@H]1CN(Cc2ccccc2)C[C@H](n2cnc3c(NCc4ccco4)ncnc32)O1 | 7.04 | –
Cc1cccc(-c2nc(Nc3ccc(O)cc3)c3ccccc3n2)c1 | – | 2.82 µM (active)
CC1=C(C(=O)N2CCOCC2)CC(CC(=O)NCC2CCCCC2)C(=O)N1Cc1ccc(F)cc1 (stereo unspecified) | 3.52 | –
COC(=O)c1ccc(CN2C(=O)C(Cc3ccccc3)ON=C2c2ncccc2C)o1 (stereo unspecified) | 23.9 | –
Cc1ccc2cccc(NC(=O)c3ccc(OC(C)C)cc3)c2n1 | 5.71 | –
CCCCn1nnnc1C1(C)CCC(=O)N1Cc1ccc(OC)c(OC)c1 (stereo unspecified) | 11.4 | –
Cc1cc(Br)ccc1NC(=O)CCCOc1cc(=O)n(C)c2ccccc12 | 7.24 | –
O=C(COc1ccc(S(=O)(=O)N2CCCC2)cc1[N+](=O)[O-])N1CCCCC1 | 14.7 | –
CCCCCCN1C[C@@H](O)[C@H](n2cc(COC(=O)c3ccccc3)nn2)C[C@@H]1c1ccc(Cl)cc1 | -10.5 | –

Structure (SMILES) | activity change, negative = inhibition [%] | Potency
N#CCSc1nc2c(c(=O)n1Cc1ccccc1)C1(CCCC1)Cc1ccccc1-2 | – | 3.98 µM (active)
CCN(CC)CCN(C(=O)c1ccc2c(c1)CCCC2)c1nc2c(OC)cccc2s1 | – | 11.2 µM (active)
Cc1ccc(S(=O)(=O)N[C@H]2CCC[C@@H]2O)cc1 | 12.7 | –
C[C@@H]1CN([C@H](C)CO)C(=O)c2cc(-c3ccc(F)cc3)cnc2O[C@H]1CN(C)C(=O)c1ccc(F)cc1 | -8.66 | –
COc1ccc(C(=O)NC(=S)Nc2ccccc2N2CCN(S(C)(=O)=O)CC2)cc1OC | 19.1 | –
CCCCn1nnnc1C(c1cccc(OC)c1OC)N1CCN(C/C=C/c2ccccc2)CC1 (stereo unspecified) | -33.9 | –
Cc1c(Br)cc(C(=O)N2CCCCCC2)c(C)c1C | – | 10 µM (active)
CN(Cc1ccccc1F)C(=O)C(Cc1ccccc1)NC(=O)c1ccccc1 (stereo unspecified) | – | 11.2 µM (active)
Cc1cc(NC(=O)c2ccc(F)cc2)ccc1NC(=O)c1ccco1 | -2.68 | –
C[C@H]1CN([C@@H](C)CO)C(=O)CCCn2cc(nn2)CO[C@@H]1CN(C)C(=O)Nc1ccccc1 | 9.62 | –
CCOc1ccc(NC(=O)c2cn(C3CCCCC3)c(=O)c3c2c2ccccc2n3C)cc1 | 6.66 | –
CCc1nc(SCC(=O)Nc2ccccc2OC)n[nH]1 | 9.23 | –
CC(=O)Nc1cnc(-c2ccc(O)cc2C)cn1 | 18.2 | –
O=C(NCCN1CCOCC1)C1CCN(S(=O)(=O)c2ccccc2)CC1 | 4.84 | –
C=CCOC(=O)C1=C(C)NC(C)=C(C(=O)OCC=C)C1c1cccs1 | – | 10 µM (active)
O=C1OCCOC2CCCc3oc(-c4ccccc4)c1c32 (stereo unspecified) | 8.65 | –
CCN(CC)CCN(C)C(c1ccnc2ccccc12)c1nnnn1-c1ccc2c(c1)OCCO2 (stereo unspecified) | 6.96 | –
CCc1ccc(Nc2ncc3c(n2)CC(c2ccco2)CC3=O)cc1 (stereo unspecified) | 16 | –
COC(=O)c1ccc2nc(-c3ccccc3)c(Cc3ccc(OC)cc3C)n2c1 | 0.241 | –
CCc1cccc(C)c1NS(=O)(=O)c1ccc(-c2cc(C)no2)s1 | -48 | –
COc1ccc(NC(=O)CN(C)C(=O)/C=C/c2cn(Cc3ccccc3)nc2-c2cccnc2)cc1 | -10.7 | –
O=C(Nc1ccccc1)Oc1cccc2cccnc12 | – | 3.98 µM (active)
